Compound activity deposited in PubChem by several laboratories.
HSF-1 act = increases HSF-1 driven luciferase reporter signal | NIH3T3-HGL HSF-1 luciferase reporter, MG132, 8 h; 100% = twice DMSO control signal | 300,000 tested, 1.7% active | activation, % at 9 µM | AID 504408;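 active = mean replicate activation of at least 50% with a set share of replicates each reaching 50%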
HSF1 inhib = HSF1 inhibition | NIH3T3-HGL HSE-luciferase, MG132-induced, luminescence 8 h; stronger effect = lower value | activity change, negative = inhibition, % at 7.5 µM (by protocol) | 300,000 tested, 0.77% active | AID 2098;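 active = more than half of replicate wells show activity change below -50%, luminescence cut by over half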;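 note: luciferase reports HSF-1 transcriptional activity via heat shock element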
TLR4-MyD88 BLA = inhibitors of human TLR4-MyD88 binding. inhibition, % at 8.4 µM. HeLa CL3-4 TLR4/MyD88 BLA complementation, FRET ratio. O00206+Q99836. 200,000 tested, 0.18% active; in the data active = inhibition above about 25%
NOD2 RIPK2 PPI = NOD2-RIPK2 protein interaction inhibition. O43353. CHO BLA complementation NOD2-RIPK2, CCF4 ratio. inhibition, % at 4.98 µM. 360,000 tested, 0.38% active. AID 624267; in the data active = inhibition above about 21%
Target sequence (O43353 whole entry, looked up): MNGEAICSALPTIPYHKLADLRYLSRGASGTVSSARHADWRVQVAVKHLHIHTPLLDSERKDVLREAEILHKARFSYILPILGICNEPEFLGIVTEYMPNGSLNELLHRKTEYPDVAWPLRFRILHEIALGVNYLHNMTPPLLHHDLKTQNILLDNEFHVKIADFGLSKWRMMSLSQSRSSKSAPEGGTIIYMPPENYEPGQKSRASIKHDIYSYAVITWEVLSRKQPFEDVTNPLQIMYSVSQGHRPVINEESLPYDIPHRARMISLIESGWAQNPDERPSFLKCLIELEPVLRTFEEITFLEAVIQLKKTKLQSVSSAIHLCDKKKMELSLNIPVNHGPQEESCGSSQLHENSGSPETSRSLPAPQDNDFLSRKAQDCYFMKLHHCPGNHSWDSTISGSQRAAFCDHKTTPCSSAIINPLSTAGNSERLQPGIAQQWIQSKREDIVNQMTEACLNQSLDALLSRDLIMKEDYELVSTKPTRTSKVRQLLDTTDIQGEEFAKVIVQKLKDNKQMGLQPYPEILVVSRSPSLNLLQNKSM
TLR9-MyD88 block = TLR9-MyD88 interaction inhibition; CHO BLA complementation TLR9-MyD88, CCF4 FRET ratio; inhibition, % at 4.98 µM; 340,000 tested, 0.21% active;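 active = inhibition above the mean over all tested compounds plus 3 SD, cut at about 21% in these data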
Each line names hits and unclear results; the compound was inactive in the other large screens. Compounds with a hit are over-represented: about 2.4% of the library has one in this group of screens.

O=C(/C=C/c1ccc(N2CCCCC2)c([N+](=O)[O-])c1)c1ccc(O)cc1	HSF-1 act 75
CCOc1ccc(C(=O)NC2=NCCS2)cc1	HSF-1 act 66 (no result: NOD2 RIPK2 PPI, TLR9-MyD88 block)
CC1CN(C(=O)c2cc(S(=O)(=O)N3CCCCC3)ccc2Cl)CC(C)O1 (stereo not drawn)	none (no result: HSF-1 act, HSF1 inhib, TLR4-MyD88 BLA)
COc1ccccc1/C=C1/SC(=S)N(C(C)C(=O)NC2C=CS(=O)(=O)C2)C1=O (stereo not drawn)	HSF-1 act 64 (no result: TLR4-MyD88 BLA)
CC1(c2ccccc2)NC(=O)N(CC(=O)N2CCN(S(=O)(=O)c3c(F)cccc3F)CC2)C1=O (stereo not drawn)	none (no result: HSF-1 act, HSF1 inhib, TLR4-MyD88 BLA)
CCOC(=O)c1ccc(NC2=CC(=O)C(=O)c3ccccc32)cc1	none
CCOC(=O)C1(C)CCN1C(=O)c1ccc(OC)c(C(F)(F)F)c1 (stereo not drawn)	none (no result: HSF-1 act, HSF1 inhib, TLR4-MyD88 BLA, TLR9-MyD88 block)
CCCc1cc2c(=O)c(-c3ccc4c(c3)OCCO4)coc2cc1OC(=O)c1ccco1	HSF-1 act 64
CN(C)c1ccc(C2NC(=O)c3ccccc3N2)cc1 (stereo not drawn)	HSF-1 act 78 (no result: TLR4-MyD88 BLA)
CSCCC(NS(=O)(=O)c1ccccc1F)C(=O)NCc1cccnc1 (stereo not drawn)	none (no result: TLR4-MyD88 BLA)
CNC(=S)Nc1cccc(S(=O)(=O)NCc2ccco2)c1	none (no result: HSF-1 act, HSF1 inhib, TLR4-MyD88 BLA)
CCOc1ccc(NCc2nc3ccccc3n2CCOc2ccccc2)cc1	HSF1 inhib -52
Cc1ccc(N(CC(=O)NCCc2ccc(F)cc2)S(=O)(=O)c2ccc(Cl)c([N+](=O)[O-])c2)c(C)c1	HSF-1 act 89
O=C(Cc1ccccc1[N+](=O)[O-])Nc1ccc(S(=O)(=O)N2CCCC2)cc1	none (no result: TLR4-MyD88 BLA)
CC(OC(=O)Cn1cnc2c1c(=O)n(C)c(=O)n2C)C(=O)NC1(C#N)CCCCC1 (stereo not drawn)	none (no result: HSF-1 act, HSF1 inhib, TLR4-MyD88 BLA)
CCN(CCS(=O)(=O)c1ccc(Cl)cc1)C(=O)Nc1ccccc1	HSF1 inhib -64.1 (no result: TLR4-MyD88 BLA, TLR9-MyD88 block)
COc1ccc(OCc2cccc(C(=O)O)c2)cc1	HSF1 inhib -90 (no result: TLR4-MyD88 BLA)
O=C(CCNS(=O)(=O)c1cccc2nsnc12)NCc1cccs1	HSF1 inhib -80.2
O=C(Nc1ccc2c(c1)OCO2)C1CCCN(c2nc3ccccc3s2)C1 (stereo not drawn)	HSF-1 act 76.9
COc1ccc(C(=O)N2CCOC2CNC(=O)C(=O)NCc2ccccn2)cc1 (stereo not drawn)	none (no result: HSF-1 act, HSF1 inhib, TLR4-MyD88 BLA)
O=C(Cn1cc([N+](=O)[O-])ccc1=O)NCC(=O)Nc1ccc(F)c(F)c1F	none (no result: HSF-1 act, HSF1 inhib, TLR4-MyD88 BLA)
O=C(Cn1c(=O)oc2ccccc21)N1CCN(S(=O)(=O)c2ccccc2)CC1	none (no result: HSF-1 act, HSF1 inhib, TLR4-MyD88 BLA)
CC(=O)C1=C(C)NC(SCC(=O)c2cc(Cl)ccc2Cl)=C(C#N)C1c1ccco1 (stereo not drawn)	NOD2 RIPK2 PPI 21.3
CCN(c1ccccc1)S(=O)(=O)c1ccc(Cl)c(NC(=O)CSc2nnc(C)s2)c1	HSF1 inhib -66
N#Cc1cccc(NCC(=O)Nc2ccc3c(c2)OCCO3)c1	HSF-1 act 68
CC(C)c1nc(SCC(=O)Nc2ccc([N+](=O)[O-])cc2Br)n[nH]1	none
Clc1ccc(-n2ncc3c(NCCN4CCOCC4)ncnc32)cc1	HSF1 inhib -53.7
Cc1ccccc1-n1ccnc1SCC(=O)Nc1cccc(S(=O)(=O)NC2=NCCC2)c1	none (no result: HSF-1 act, HSF1 inhib, TLR4-MyD88 BLA)
Cc1ccc(C(=O)NC(C#N)=C(Cl)Cl)cc1	HSF-1 act 151 (no result: NOD2 RIPK2 PPI, TLR9-MyD88 block)
Cc1ccccc1N=Nc1ccc(O)c2ncccc12	HSF-1 act 89.4
CC(C)Oc1ccc(CN=C(N)N=C(N)N)cc1Cl	HSF-1 act 54.6
Cc1cccc(NC(=O)CCNC(=O)c2ccco2)c1	HSF-1 act 58
O=c1cc(-c2ccccc2)oc2cc(O)ccc12	none (no result: HSF-1 act, HSF1 inhib, TLR4-MyD88 BLA)
O=C(Oc1cccc([N+](=O)[O-])c1)c1cc(-c2ccccc2)nc2ccccc12	HSF-1 act 75
CN(N=Nc1cccc([N+](=O)[O-])c1)c1ccccc1	none (no result: TLR4-MyD88 BLA)
O=C(OCc1csc(-c2ccccc2)n1)C1=NN(c2ccccc2)C(=O)CC1	none (no result: HSF-1 act, HSF1 inhib, TLR4-MyD88 BLA)
CC1CC(=O)Nc2cc([N+](=O)[O-])ccc2N1 (stereo not drawn)	HSF1 inhib -89 (no result: TLR4-MyD88 BLA)
Oc1ccccc1-c1csc(-c2ccccc2)n1	HSF-1 act 78.9
COc1cccc(-c2nc3ccc([N+](=O)[O-])cc3o2)c1	none
CCCNC(=O)c1oc2ccc3c(c2c1C)C(=O)CC(C)(C)O3	HSF-1 act 59
C[C@@H]1CN([C@@H](C)CO)C(=O)CCCn2nncc2CO[C@@H]1CN(C)S(=O)(=O)c1cccs1	none (no result: HSF-1 act, HSF1 inhib, TLR4-MyD88 BLA)
O=c1cc(-c2ccccc2)c2ccc(O)cc2o1	HSF1 inhib -51 (no result: TLR4-MyD88 BLA)
COc1cccc(NC(=O)C2CCCN2C(=O)Nc2ccccc2)c1 (stereo not drawn)	none (no result: TLR4-MyD88 BLA)
COc1ccc(NC(=O)CSc2nnc(N)s2)cc1S(=O)(=O)N1CCCCC1	none (no result: HSF-1 act, HSF1 inhib, TLR4-MyD88 BLA)
COc1ccc(/C=C2\NC(=O)C(C=NCc3ccccc3)=C2O)cc1	none
CCCCn1nnnc1C1(C)CCC(=O)N1c1ccc(N2CCOCC2)cc1 (stereo not drawn)	none (no result: HSF-1 act, HSF1 inhib, TLR4-MyD88 BLA, TLR9-MyD88 block)
COc1ccc(OCCOC(=O)c2ccc(F)c(S(=O)(=O)N3CCOCC3)c2)cc1	none (no result: HSF-1 act, HSF1 inhib, TLR4-MyD88 BLA)
COc1ccccc1-c1ccc(SCC(=O)Nc2cc(C)on2)nn1	HSF-1 act 60
Cc1ccccc1CSc1nnc(-c2cccs2)n1Cc1ccco1	none
Cn1c(C(=O)Nc2ccc3c(c2)OCO3)cc2sccc21	HSF-1 act 66
COc1ccc(SCCCn2c(=O)c3c(ncn3C)n(C)c2=O)cc1	none (no result: TLR4-MyD88 BLA)
COc1ccc(CCNC(=O)Cc2ccc(NC3=NC4CS(=O)(=O)CC4S3)cc2)c(OC)c1 (stereo not drawn)	none (no result: TLR4-MyD88 BLA)
CCOc1ccc(NC(=O)CN(C)C(=O)c2c(C)nn(Cc3ccccc3Cl)c2C)cc1OCC	none (no result: HSF-1 act, HSF1 inhib, TLR4-MyD88 BLA)
N=c1sccn1CC(=O)Nc1cc(Cl)ccc1Oc1ccccc1	HSF-1 act 79
COC(=O)/C=C1/N/C(=N\c2nc(C)cc(C)n2)N(c2ccc(C)c(C)c2)C1=O	HSF-1 act 90.9
Nc1nc2ccccc2cc1-c1cccs1	HSF-1 act 53 (no result: TLR4-MyD88 BLA)
CC1(C)OC2OC3C(CNCCO)OC(c4ccccc4)OC3C2O1 (stereo not drawn)	none (no result: HSF-1 act, HSF1 inhib, TLR4-MyD88 BLA)
O=c1c2ccccc2nc(COc2ccccc2)n1/N=C/c1cn[nH]c1-c1ccccc1	none
NC(=S)N/N=C/c1ccc(-c2ccccc2)o1	none
